The text below walks through data of publication PMC7862700, “An all-to-all approach to the identification of sequence-specific readers for epigenetic DNA modifications on cytosine”.

Common to all, as to assay: DAPPL (digital affinity profiling via proximity ligation, sequencing); 10 mM Tris-HCl pH 7.5, 50 mM NaCl, 1 mM DTT, 4% glycerol, room temperature, 30 min; GST-TFs on glutathione beads, 16-mer random dsDNA library, 0.1% formaldehyde crosslink after washing; high values mean tight binding
Holding throughout (settings): protein: recombinant; tags: N-terminal GST; dsDNA, one strand shown

The target of one test is T1, ELK1 (Homo sapiens, UniProt P19419 1-428).
T1 sequence: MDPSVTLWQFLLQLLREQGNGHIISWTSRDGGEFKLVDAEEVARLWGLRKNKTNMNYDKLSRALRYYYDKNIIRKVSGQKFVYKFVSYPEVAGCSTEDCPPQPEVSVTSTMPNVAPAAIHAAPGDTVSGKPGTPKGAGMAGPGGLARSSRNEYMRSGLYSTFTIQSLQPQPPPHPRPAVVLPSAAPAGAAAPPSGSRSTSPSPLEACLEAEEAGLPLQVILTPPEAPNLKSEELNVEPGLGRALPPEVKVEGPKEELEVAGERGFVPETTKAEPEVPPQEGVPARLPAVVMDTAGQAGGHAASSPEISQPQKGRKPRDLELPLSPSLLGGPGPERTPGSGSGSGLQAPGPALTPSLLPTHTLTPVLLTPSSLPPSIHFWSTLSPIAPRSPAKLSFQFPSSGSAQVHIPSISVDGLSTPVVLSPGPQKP
A digest of the protocol:
(§1)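 Human transcription factors were made in yeast as GST fusions, captured on glutathione beads and barcoded with DNA. With a tag-only sample included, the pool was incubated with 200 nmole of a random double-stranded 16-mer DNA library in Tris/NaCl/DTT/glycerol buffer at room temperature for 30 min, then crosslinked with 0.1% formaldehyde after washing, ligated by proximity, amplified and sequenced. For binding signal, each hexamer's read frequency for a factor is divided by its frequency for the tag-only sample.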

The target of a further test is T2, ERG (Homo sapiens, UniProt P11308 1-479).
T2 sequence: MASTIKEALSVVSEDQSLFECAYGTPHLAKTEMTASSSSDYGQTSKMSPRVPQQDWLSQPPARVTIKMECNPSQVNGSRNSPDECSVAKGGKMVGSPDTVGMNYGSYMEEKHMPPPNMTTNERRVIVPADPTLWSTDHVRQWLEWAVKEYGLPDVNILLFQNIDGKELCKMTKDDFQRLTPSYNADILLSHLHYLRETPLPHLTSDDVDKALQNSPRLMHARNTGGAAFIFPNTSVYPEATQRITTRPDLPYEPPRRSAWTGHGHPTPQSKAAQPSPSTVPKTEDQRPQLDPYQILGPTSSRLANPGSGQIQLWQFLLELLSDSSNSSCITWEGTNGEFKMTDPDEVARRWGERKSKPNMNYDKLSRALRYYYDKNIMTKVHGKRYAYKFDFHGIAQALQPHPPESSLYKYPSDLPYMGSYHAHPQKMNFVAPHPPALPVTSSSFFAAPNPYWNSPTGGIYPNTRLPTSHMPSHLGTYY
Put shortly:
as §1

In another test the target is ELF1 (Homo sapiens, UniProt P32519 1-619). A digest of the protocol: as §1
Sequence of ELF1 (P32519 whole entry): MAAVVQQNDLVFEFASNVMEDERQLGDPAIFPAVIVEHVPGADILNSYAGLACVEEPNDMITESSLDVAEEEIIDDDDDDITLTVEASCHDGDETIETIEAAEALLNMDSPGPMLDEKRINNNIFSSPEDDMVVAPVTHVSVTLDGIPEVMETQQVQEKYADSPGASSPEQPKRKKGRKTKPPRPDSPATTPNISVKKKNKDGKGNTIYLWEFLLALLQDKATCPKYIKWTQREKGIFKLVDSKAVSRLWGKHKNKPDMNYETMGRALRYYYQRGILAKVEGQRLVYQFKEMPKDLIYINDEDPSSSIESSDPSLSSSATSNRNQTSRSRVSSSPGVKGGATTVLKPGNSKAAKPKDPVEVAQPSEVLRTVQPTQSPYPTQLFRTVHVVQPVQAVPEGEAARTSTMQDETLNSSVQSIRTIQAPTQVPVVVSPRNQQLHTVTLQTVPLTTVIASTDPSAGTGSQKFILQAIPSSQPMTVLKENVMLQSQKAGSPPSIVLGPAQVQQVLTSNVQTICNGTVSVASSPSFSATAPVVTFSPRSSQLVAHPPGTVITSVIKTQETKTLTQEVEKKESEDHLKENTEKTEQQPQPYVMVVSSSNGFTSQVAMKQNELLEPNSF
A further test deals with SPIB (Homo sapiens, UniProt Q01892 1-262). Put shortly:
as §1

For another test, the target named is T3, SPIC (Homo sapiens, UniProt Q8N5J4 1-248).
T3 sequence: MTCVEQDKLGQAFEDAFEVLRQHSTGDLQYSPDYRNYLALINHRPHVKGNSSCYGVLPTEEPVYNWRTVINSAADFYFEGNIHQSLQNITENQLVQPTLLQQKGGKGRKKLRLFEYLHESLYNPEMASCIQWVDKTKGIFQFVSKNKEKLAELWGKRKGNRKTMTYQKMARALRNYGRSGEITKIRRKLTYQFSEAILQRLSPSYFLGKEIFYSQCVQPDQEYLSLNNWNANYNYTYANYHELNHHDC
Put shortly: as §1

Another test has as its target T4, ELK4 (Homo sapiens, UniProt P28324-2 1-405).
T4 sequence: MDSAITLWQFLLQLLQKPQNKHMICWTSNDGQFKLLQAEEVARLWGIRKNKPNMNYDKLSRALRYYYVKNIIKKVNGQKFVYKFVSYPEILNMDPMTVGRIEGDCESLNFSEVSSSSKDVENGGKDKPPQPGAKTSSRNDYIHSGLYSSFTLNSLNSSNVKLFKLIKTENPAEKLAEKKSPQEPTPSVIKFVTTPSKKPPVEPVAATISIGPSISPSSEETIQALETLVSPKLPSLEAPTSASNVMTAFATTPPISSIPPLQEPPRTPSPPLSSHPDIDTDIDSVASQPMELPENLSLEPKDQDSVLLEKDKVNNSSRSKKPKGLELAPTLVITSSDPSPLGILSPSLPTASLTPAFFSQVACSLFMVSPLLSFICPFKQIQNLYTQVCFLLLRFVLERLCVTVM
Put shortly: as §1

A further test addresses T5, ETV2 (Homo sapiens, UniProt O00321 1-342).
T5 sequence: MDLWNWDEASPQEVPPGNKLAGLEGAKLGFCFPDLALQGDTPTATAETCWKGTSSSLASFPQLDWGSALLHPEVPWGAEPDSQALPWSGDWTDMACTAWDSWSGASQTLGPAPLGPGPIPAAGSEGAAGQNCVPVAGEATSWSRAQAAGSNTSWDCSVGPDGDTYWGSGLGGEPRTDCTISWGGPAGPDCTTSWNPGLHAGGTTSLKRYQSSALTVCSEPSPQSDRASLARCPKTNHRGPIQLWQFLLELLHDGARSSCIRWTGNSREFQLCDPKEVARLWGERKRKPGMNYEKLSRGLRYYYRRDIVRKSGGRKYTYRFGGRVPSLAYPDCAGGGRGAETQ
A digest of the protocol: as §1

In another test the target is T6, ETV3L (Homo sapiens, UniProt Q6ZN32 1-361).
T6 sequence: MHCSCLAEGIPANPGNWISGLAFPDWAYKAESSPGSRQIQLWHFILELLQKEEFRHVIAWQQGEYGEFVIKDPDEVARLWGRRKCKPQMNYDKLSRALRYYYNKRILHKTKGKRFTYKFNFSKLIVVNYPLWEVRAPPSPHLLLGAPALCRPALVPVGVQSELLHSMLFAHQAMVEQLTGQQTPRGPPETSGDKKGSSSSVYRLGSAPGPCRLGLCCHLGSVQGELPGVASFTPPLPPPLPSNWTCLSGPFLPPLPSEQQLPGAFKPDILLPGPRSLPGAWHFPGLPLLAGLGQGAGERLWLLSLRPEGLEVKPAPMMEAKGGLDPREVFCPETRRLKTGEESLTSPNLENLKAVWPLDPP
A digest of the protocol:
as §1

Another test concerns the target T7, ETV3 (Homo sapiens, UniProt P41162-2 1-143).
T7 sequence: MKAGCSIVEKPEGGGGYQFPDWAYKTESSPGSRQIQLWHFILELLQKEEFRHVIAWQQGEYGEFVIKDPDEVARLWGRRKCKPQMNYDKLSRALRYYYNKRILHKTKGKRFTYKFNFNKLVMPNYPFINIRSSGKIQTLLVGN
A digest of the protocol: as §1

In the next test the target is T8, GABPA (Homo sapiens, UniProt Q06546 1-454).
T8 sequence: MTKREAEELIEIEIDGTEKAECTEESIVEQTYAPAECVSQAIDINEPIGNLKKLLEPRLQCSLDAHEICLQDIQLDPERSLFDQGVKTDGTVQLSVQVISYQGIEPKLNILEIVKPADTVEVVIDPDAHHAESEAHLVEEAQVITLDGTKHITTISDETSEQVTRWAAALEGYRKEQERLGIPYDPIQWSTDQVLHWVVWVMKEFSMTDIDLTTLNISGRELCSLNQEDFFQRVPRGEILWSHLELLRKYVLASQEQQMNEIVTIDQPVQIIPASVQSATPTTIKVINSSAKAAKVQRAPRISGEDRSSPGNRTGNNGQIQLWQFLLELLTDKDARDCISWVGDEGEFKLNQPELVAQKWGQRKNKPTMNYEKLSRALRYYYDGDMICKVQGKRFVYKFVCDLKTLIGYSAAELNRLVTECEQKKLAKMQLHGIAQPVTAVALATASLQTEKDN
A digest of the protocol:
as §1

The target of another test is T9, EHF (Homo sapiens, UniProt Q9NZC4 1-300).
T9 sequence: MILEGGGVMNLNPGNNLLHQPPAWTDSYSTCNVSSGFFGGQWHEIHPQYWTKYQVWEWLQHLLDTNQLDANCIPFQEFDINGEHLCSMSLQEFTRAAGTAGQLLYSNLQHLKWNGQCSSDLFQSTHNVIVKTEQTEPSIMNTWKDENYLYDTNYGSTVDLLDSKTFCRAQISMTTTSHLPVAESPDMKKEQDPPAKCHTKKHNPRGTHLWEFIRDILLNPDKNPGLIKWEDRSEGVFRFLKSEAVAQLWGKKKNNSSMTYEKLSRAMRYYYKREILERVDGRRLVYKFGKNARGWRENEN
A digest of the protocol:
as §1

For a further test, the target named is T10, ELK3 (Homo sapiens, UniProt P41970 1-407).
T10 sequence: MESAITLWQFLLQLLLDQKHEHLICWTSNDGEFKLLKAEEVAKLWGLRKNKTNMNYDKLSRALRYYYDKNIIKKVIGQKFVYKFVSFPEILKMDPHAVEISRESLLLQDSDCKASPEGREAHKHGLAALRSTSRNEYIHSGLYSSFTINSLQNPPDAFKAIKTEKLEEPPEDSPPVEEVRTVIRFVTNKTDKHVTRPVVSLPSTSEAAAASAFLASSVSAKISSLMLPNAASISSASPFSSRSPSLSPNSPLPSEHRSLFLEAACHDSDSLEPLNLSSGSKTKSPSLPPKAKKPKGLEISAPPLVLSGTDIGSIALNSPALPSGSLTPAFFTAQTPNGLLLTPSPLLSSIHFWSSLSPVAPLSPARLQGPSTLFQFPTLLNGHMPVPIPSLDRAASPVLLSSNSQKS
Put shortly: as §1

For a further test, the target named is T11, FEV (Homo sapiens, UniProt Q99581 1-238).
T11 sequence: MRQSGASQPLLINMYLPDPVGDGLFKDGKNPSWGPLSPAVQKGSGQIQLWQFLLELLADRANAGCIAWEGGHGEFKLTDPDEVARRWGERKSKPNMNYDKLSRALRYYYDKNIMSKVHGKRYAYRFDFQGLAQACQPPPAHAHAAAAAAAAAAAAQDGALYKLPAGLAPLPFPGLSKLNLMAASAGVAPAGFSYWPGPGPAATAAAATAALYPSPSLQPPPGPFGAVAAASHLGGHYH
Put shortly: as §1

In another test the target is ELF4 (Homo sapiens, UniProt Q99607 1-663). Put shortly:
as §1

Another test has as its target T12, SPDEF (Homo sapiens, UniProt O95238 1-335).
T12 sequence: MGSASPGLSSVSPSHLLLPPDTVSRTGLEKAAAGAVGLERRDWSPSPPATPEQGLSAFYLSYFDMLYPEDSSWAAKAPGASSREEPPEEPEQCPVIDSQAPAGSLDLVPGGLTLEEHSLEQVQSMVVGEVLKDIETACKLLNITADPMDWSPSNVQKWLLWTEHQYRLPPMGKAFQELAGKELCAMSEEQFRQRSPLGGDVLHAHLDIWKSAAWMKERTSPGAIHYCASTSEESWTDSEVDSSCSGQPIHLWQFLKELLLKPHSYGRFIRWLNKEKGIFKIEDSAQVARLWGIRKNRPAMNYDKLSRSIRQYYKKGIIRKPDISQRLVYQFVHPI
A digest of the protocol: as §1

Sequence of ELF4 (Q99607 whole entry): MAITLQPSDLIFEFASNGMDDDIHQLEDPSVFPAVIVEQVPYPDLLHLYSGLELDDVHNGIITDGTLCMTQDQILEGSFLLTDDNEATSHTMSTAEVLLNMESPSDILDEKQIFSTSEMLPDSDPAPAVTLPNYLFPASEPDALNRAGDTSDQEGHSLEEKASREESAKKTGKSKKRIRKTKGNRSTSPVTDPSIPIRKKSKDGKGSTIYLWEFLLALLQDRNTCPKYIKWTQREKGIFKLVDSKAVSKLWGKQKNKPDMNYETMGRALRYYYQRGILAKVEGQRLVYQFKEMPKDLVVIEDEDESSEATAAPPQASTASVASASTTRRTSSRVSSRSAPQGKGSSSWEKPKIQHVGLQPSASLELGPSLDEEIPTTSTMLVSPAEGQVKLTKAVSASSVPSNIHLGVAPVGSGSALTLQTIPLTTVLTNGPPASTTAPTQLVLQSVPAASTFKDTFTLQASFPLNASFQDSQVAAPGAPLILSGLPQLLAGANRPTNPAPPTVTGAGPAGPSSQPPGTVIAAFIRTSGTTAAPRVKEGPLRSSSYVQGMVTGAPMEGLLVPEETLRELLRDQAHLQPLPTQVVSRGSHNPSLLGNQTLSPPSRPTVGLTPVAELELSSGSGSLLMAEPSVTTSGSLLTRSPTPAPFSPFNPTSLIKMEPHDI
Sequence of SPIB (Q01892 whole entry): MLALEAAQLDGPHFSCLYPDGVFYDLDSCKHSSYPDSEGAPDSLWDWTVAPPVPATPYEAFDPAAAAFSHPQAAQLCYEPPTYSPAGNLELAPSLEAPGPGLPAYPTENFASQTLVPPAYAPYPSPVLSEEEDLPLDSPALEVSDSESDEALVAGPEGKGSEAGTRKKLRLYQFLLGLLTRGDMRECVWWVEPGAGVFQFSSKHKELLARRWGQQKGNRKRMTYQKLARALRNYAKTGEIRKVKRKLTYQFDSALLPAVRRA

As for GCCCTG, the binding signal is 1.12 fold enrichment (6-mer frequency, TF over GST control) in the test with ELK1; 1 fold enrichment (6-mer frequency, TF over GST control) with ERG; 1.06 fold enrichment (6-mer frequency, TF over GST control) in the test with ELF1; 1.07 fold enrichment (6-mer frequency, TF over GST control) in the test with SPIB; 1.11 fold enrichment (6-mer frequency, TF over GST control) with SPIC; 1.04 fold enrichment (6-mer frequency, TF over GST control) in the test with ELK4. Further, the binding signal with ETV2 was 1 fold enrichment (6-mer frequency, TF over GST control); with ETV3L, 1.08 fold enrichment (6-mer frequency, TF over GST control); in the test with ETV3 it was 1.04 fold enrichment (6-mer frequency, TF over GST control).
For the sequence CTAGGG, the binding signal with SPIC is 1.07 fold enrichment (6-mer frequency, TF over GST control).
Regarding ACGCGC, the binding signal with ELK1 was 1.12 fold enrichment (6-mer frequency, TF over GST control); with GABPA, 1.07 fold enrichment (6-mer frequency, TF over GST control); with ELF1, 1.05 fold enrichment (6-mer frequency, TF over GST control); in the test with EHF it was 1.07 fold enrichment (6-mer frequency, TF over GST control); with ELK3, 1.04 fold enrichment (6-mer frequency, TF over GST control); with FEV, 1.04 fold enrichment (6-mer frequency, TF over GST control). The binding signal with SPIC is 1.05 fold enrichment (6-mer frequency, TF over GST control); with ELF4 it was 1.06 fold enrichment (6-mer frequency, TF over GST control); with ELK4, 1.02 fold enrichment (6-mer frequency, TF over GST control); with ETV2, 1.08 fold enrichment (6-mer frequency, TF over GST control); with ETV3L it was 1.09 fold enrichment (6-mer frequency, TF over GST control); with SPDEF it was 1.06 fold enrichment (6-mer frequency, TF over GST control). In addition, the binding signal with ETV3 was 1.09 fold enrichment (6-mer frequency, TF over GST control).
